The campaign covered roughly 320,000 compounds. About 2,100 (0.66%) were called active. Not shown: some 53% with an inconclusive outcome. Calls follow the shape of the dose curve; as a rule, active = well fitted inhibition curve with a large enough effect in the signal ratio, with a control signal flat (not every such curve was filed as active); inconclusive = small, poorly fitted or top-dose-only effect, or effect the other way, or a change in a side signal; inactive = flat fitted curve, though single readings scatter; the % refers to the signal ratio. Only a selection was taken, and actives are over-represented in it overall.
experiment: qHTS Assay for Lipid Storage Modulators in Drosophila S3 Cells; details: BODIPY lipid droplet fluorescence, 18-24 h, cells fed with added oleic acid; cell number change: measured here: cell count max response; series mostly up to 46.1 µM; lipid storage change, negative = inhibition: at the top concentration;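 as to cell number change: cells counted by Cell Tracker Red CMTPX staining in the red channel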; as to lipid storage change, negative = inhibition: % is scaled to controls: 0 for no effect and ±100 for the full control effect
Summary of the method: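 Drosophila S3 cells loaded with oleic acid (400 uM, as added) and compounds at several concentrations; lipid droplets imaged by 488-nm laser-scanning cytometry, 500–530 nm intensity and object ratio to cell channel. Percent activity normalized to 20 uM Triacsin C.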
Potency is read from the fitted curve at half-maximal effect.

SMILES | lipid storage change, negative = inhibition | cell number change | Potency | outcome
Cc1cc[n+](-c2nc3ccccc3nc2[N-]S(=O)(=O)c2cccs2)cc1C | 6.93% (inactive) | -0.563% | – | –
CS(=O)(=O)c1ccc(C(=O)NCc2ccccc2F)cc1 | 4.1% (inactive) | 16.1% | – | –
O=C(CCc1nnc2n(Cc3ccc(F)cc3)c(=O)c3ccccc3n12)N1CCN(c2ccccn2)CC1 | – | -18.8% | 13 µM (active) | –
CC12CC(c3ccccc3O1)C(C(=O)N1CCOCC1)C(=O)N2 (stereo not drawn) | 1.33% (inactive) | -1.42% | – | –
Cc1cccc(N2CCN(C(=O)COc3ccc4c(c3)CCC4)CC2)c1C | 0.152% (inactive) | 1.12% | – | –
O=C(COC(=O)c1ccccc1)NC1CCCC1 | -8.07% (inactive) | -13.7% | – | –
CCc1cc2c(-c3ccccc3)cc(=O)oc2cc1OCC(=O)NCC1CCC(C(=O)O)CC1 (stereo not drawn) | -3.52% (inactive) | 22.7% | – | –
C=CCc1ccc(OCCCCNC2CCCC2)c(OC)c1 | -10.2% [at 9.22 µM] (inactive) | -17.8% | – | –
CCOc1ccccc1NS(=O)(=O)c1ccc2c(c1)N(C)CCO2 | – | -20.1% | 7.31 µM (active) | –
Cc1cc(C)cc(NC(=O)CCCN2C(=O)C(c3ccccc3)Oc3cccnc32)c1 (stereo not drawn) | – | – | -12% | –
CC(C)Oc1ccc(CNC(=O)Cn2c(=O)c3cccn3c3cccnc32)cc1 | – | -16.2% | – | inactive
CCO[C@H]1OC(C(=O)NCc2nc3ccccc3[nH]2)=C[C@@H](C2CCCCC2)[C@@H]1CCCO | -4.55% (inactive) | -1.73% | – | –
O=C(NC1(Cc2ccc(O)cc2)CCCCC1)c1ccccc1 | – | -23.1% | 5.17 µM (active) | –
CCN1CCN(c2cc(C)nc(-c3ccccc3O)n2)CC1 | 8.28% (inactive) | 0.893% | – | –
CC1CCN(c2cc(C#N)c(C#N)cc2[N+](=O)[O-])CC1 | – | 0.344% | 23.1 µM (active) | –
COC(=O)N1[C@H](Cc2ccccc2)C=C[C@]1(C)C(=O)O | -10.2% (inactive) | -7.24% | – | –
NC(=O)CN1CCN(C2CC(=O)N(CCc3ccccc3)C2=O)CC1 (stereo not drawn) | – | 2.77% | – | inactive
Cc1nc2ncnn2c(C)c1CCC(=O)NC(C)CCc1ccco1 (stereo not drawn) | – | -25.3% | – | inactive
Cc1c(C)c2ccc(OC(C)C(=O)N3C[C@H]4C[C@@H](C3)c3cccc(=O)n3C4)c(C)c2oc1=O (stereo partly drawn) | -2.98% (inactive) | 10.4% | – | –
O=C(COc1nsnc1N1CCOCC1)N1CCOCC1 | -15% (inactive) | -23.3% | – | –
O=C(NC1CCCC1)C(c1ccncc1)N(C(=O)Cc1cccs1)c1ccc(F)cc1 (stereo not drawn) | – | 3.33% | 29.1 µM (active) | –
COc1cc(C(=O)NC2CCCc3c2cnn3-c2ccccc2F)cc(OC)c1OC (stereo not drawn) | – | 22.4% | 16.4 µM (active) | –
CCCNC(=O)Nc1nc(CC(=O)OCC)cs1 | – | -16.9% | – | inactive

SMILES | lipid storage change, negative = inhibition | cell number change | Potency | outcome
CC(C)CNC(=O)CC1Nc2ccccc2NC1=O (stereo not drawn) | – | -19.4% | 10.3 µM (active) | –
O=C(O)c1ccc(CNC(=O)c2ccc(S(=O)(=O)N3CCCCC3)cc2)cc1 | 18.3% (inactive) | -13.8% | – | –
Cc1ccc(-c2csc(NC(=O)CN3CCC(C(N)=O)CC3)n2)cc1 | – | -18.5% | – | inactive
CCOC(=O)CSc1nc2cc(S(=O)(=O)Nc3ccccc3OC)ccc2o1 | – | -16.6% | 29.1 µM (active) | –
Cc1cc(/C=C2/C(=O)N(C)C(=S)N2C)ccc1N1CCCC1 | – | -25.4% | 4.47 µM (active) | –
CCN(CC)CCCN1C(=O)C(O)=C(C(=O)c2sc(C)nc2C)C1c1ccc(C)o1 (stereo not drawn) | 0.201% (inactive) | 0.178% | – | –
Cc1sc(NC(=O)c2ccco2)c(C(c2cccnc2)N2CCN(CCO)CC2)c1C (stereo not drawn) | -3.36% (inactive) | -13.8% | – | –
CSC1=NC(NCCCO)c2c(sc3c2CC(C)(C)OC3)N1 (stereo not drawn) | 21.6% (inactive) | -5.44% | – | –
CC(C)(C)n1ncc2c(=O)n(Cc3c(F)cccc3Cl)cnc21 | 0.516% (inactive) | 4.75% | – | –
CC(=O)c1c(C)nn(-c2ccccc2)c1C | 7.42% (inactive) | 16.2% | – | –
COc1cccc(C(=O)Nc2cccc(-c3ccccc3)c2)c1 | – | 5.29% | 1.46 µM (active) | –
Nc1nonc1C(=O)N/N=C/c1ccc(Br)o1 | -2.4% (inactive) | 5.25% | – | –
CCCCc1c(O)nc(SCC(=O)Nc2cccc3ccccc23)n(-c2ccccc2OC)c1=O | – | 14.5% | 20.6 µM (active) | –
Cc1nn(CC(=O)OCC(=O)Nc2c(C(C)C)cccc2C(C)C)c(C)c1[N+](=O)[O-] | -9.28% (inactive) | 13.1% | – | –
Cc1ccc(CNC(=O)CCNS(=O)(=O)c2ccc(C)cc2)cc1 | 0.234% (inactive) | -14.3% | – | –
COC(=O)CCN(C(=O)c1ccc(OC(C)=O)cc1)c1ccccn1 | 2.15% (inactive) | 6.03% | – | –
CCCC(C(=O)NCCC(C)C)N(Cc1ccc(F)cc1)C(=O)c1snc(C(N)=O)c1N (stereo not drawn) | – | -7.77% | – | inactive
CCN(C(=O)CN1CCCCC1)c1c(N)n(Cc2ccccc2)c(=O)[nH]c1=O | -1.92% (inactive) | 1.16% | – | –
CCOC(=O)C(=O)NC(C)CCc1ccccc1 (stereo not drawn) | – | -12.3% | – | inactive
O=C(Nc1ncc(Cc2cccc(Cl)c2)s1)C1CCCO1 (stereo not drawn) | 0.772% (inactive) | -0.923% | – | –
COc1cccc(N(C(=O)CS(=O)CC(=O)Nc2ccc(F)cc2)C(C(=O)NC2CCCCC2)c2cccs2)c1 (stereo not drawn) | -10.8% (inactive) | -4.8% | – | –
C=CCNC(=O)/C(C#N)=C\c1cc(Cl)c(OCC)c(OC)c1 | – | -28.8% | 14.6 µM (active) | –
COc1ccccc1-c1nn(-c2ccccc2)cc1C(=O)N1CCc2ccccc2C1 | – | -17.2% | 2.06 µM (active) | –

SMILES | lipid storage change, negative = inhibition | cell number change | Potency | outcome
Cc1cccc(-n2ncc3c2CCCC3NC(=O)CN2CCCC2=O)c1C (stereo not drawn) | – | -2.49% | – | inactive
NC(=O)C1CCN(CC(O)CSc2ccccc2)CC1 (stereo not drawn) | 22.1% (inactive) | – | – | –
CC(C)Nc1nc2n(c(=O)n1)CCN2C(C)C | – | 0.328% | 4.11 µM (active) | –
Cc1nc2nc(SCc3ccccc3)[nH]n2c(=O)c1CCC(C)C | -19.4% (inactive) | 19.7% | – | –
CCCNC(=O)Nc1cccc(NC(C)=O)c1 | -8.89% (inactive) | -9.94% | – | –
COc1ccc(OC)c(Cc2nnc(CCC(=O)NC3CCCCC3)o2)c1 | -8.81% (inactive) | -6.11% | – | –
COc1ccc(OC)c(C(=O)COC(=O)C(CCSC)NC(=O)COc2ccccc2)c1 (stereo not drawn) | – | – | – | inactive
CCCCn1c(=O)[nH]c(=O)c2c1nc(-c1ccc(OC)c(Br)c1)n2CC(C)C | – | 9.66% | 0.326 µM (active) | –
CC1(C)Cc2c(c(=S)nc(-c3ccccc3)n2CCOCCO)CO1 | 0.774% (inactive) | 4.5% | – | –
CCn1c(=NC(=O)c2ccc(S(=O)(=O)N3CCOCC3)cc2)sc2cccc(OC)c21 | – | 4.06% | 16.4 µM (active) | –
COC(=O)CCc1sc(Nc2ccccc2)nc1-c1ccc(OC)cc1 | 1.84% (inactive) | -8.54% | – | –
C[C@H](NC(=O)OCc1ccccc1)c1nnc([C@H](C)NC(=O)OCc2ccccc2)o1 | 2.69% (inactive) | 2.65% | – | –
COc1cccc(NC(=O)COC(=O)CCS(=O)(=O)c2ccc(C)cc2)c1 | – | – | – | inactive
CCCN(CC(=O)Nc1ccccc1OC)C(=O)CCC(=O)c1ccc(F)cc1 | – | -6.3% | 0.82 µM (active) | –
COCCCNC(=S)N(Cc1ccccc1)Cc1ccccc1 | -3.1% (inactive) | -0.836% | – | –
CCOc1ccccc1-n1c(SCC(=O)N2CCOCC2)nnc1-c1ccccn1 | 3.34% (inactive) | 1.75% | – | –
Cc1ccc(S(=O)(=O)c2nnn(-c3cccc(F)c3)c2N)cc1 | 1.42% (inactive) | -21.1% | – | –
O=[N+]([O-])c1cc([N+](=O)[O-])c(Oc2c(F)ccc(F)c2F)cc1NN1CCCCC1 | 27.8% (inactive) | -0.599% | – | –
COc1ccc(CCNS(=O)(=O)c2ccc(Br)cc2)cc1OC | 10.6% (inactive) | -6.93% | – | –
Cc1nc(-c2ccccc2)sc1-c1nc(-c2ccncc2)ncc1S(=O)(=O)c1ccccc1 | – | 12.5% | – | inactive
CC1=CN2C(=N)/C(=C/c3ccc(C)o3)C(=O)N=C2S1 | -1.21% (inactive) | -10.7% | – | –
CCCCCC(=O)Nc1cc(S(=O)(=O)N2CCCCC2)ccc1N1CCOCC1 | -20.9% (inactive) | -1.56% | – | –
CC1CC(c2ccccc2)=Nc2ccccc2N1 (stereo not drawn) | – | 13.7% | 0.82 µM (active) | –

SMILES | lipid storage change, negative = inhibition | cell number change | Potency | outcome
CCCCC[C@H](O)/C=C/[C@@H]1[C@@H](C/C=C\CCCC(=O)OC)[C@@H](O)C[C@H]1O | 1.11% (inactive) | 2.9% | – | –
CCN(CC)CCNC(=O)c1cc(Br)c(N)cc1OC | 1.26% (inactive) | 6.76% | – | –
C#CCOCCOCCOCCNc1nc(N2CCN(C(=O)[C@H](CCC(=O)O)n3cc(C(N)CO)nn3)CC2)nc(N2CCN(C(=O)[C@H](Cc3cc4ccccc4[nH]3)n3cc(C(N)[C@H](C)CC)nn3)CC2)n1 (stereo partly drawn) | -13% (inactive) | 10.5% | – | –
O=C(CSC1=NCCS1)N1CCN(c2ccc(Cl)cc2)CC1 | -5.89% (inactive) | 1.49% | – | –
CCOc1ccc(N(CC(=O)NC(C(C)C)C(C)C)S(=O)(=O)c2ccc(OC)c(OC)c2)cc1 | -10.3% (inactive) | 14% | – | –
O=[N+]([O-])c1ccccc1S(=O)(=O)N1CCSCC1 | 25.8% (inactive) | -12% | – | –
COC(=O)CCCC1=CC2=CC(=O)C(C)(OC(=O)c3cccs3)C(=O)C2=CN1c1ccc(OC)cc1 (stereo not drawn) | 5.26% (inactive) | – | – | –
CC(OC(=O)C1CC(=O)N(Cc2ccco2)C1)C(=O)Nc1ccc(F)cc1Cl (stereo not drawn) | -1.45% (inactive) | -0.141% | – | –
COc1ccc(C)cc1NC(=O)C(=O)NCc1ccncc1 | 5.47% (inactive) | 1.5% | – | –
C=CCNC(=S)NNC(=O)c1ccc(OCC)cc1 | -0.066% (inactive) | -9.79% | – | –
O=C1N=C2N(CCN3CCCCC3)c3ccccc3N2/C1=C\c1ccc([N+](=O)[O-])o1 | -28.5% (inactive) | 2.09% | – | –
Cc1cccc(OCC(=O)N2CCN(C(=O)c3ccc([N+](=O)[O-])cc3)CC2)c1 | 9.63% (inactive) | 2.07% | – | –
COc1ccc(N2C(=O)CC(NC3CCCCNC3=O)C2=O)cc1 (stereo not drawn) | -4.85% (inactive) | 5.19% | – | –
COc1cccc(NC(=O)CN(C)C(=O)c2cn(-c3ccccc3)nc2-c2cccnc2)c1 | -11.3% (inactive) | -3.75% | – | –
Cc1cc(C)cc(C(=O)OCC(=O)N2CCCCCC2)c1 | 0.176% (inactive) | -14.4% | – | –
CCOC(=O)Cn1nc(C)c(NC(=O)CCc2ccccc2)c1C | -3.97% (inactive) | 12.6% | – | –
CSc1ccc(C(=O)C2CCCN(C(=O)c3cc4cc(F)ccc4[nH]3)C2)cc1 (stereo not drawn) | 10.5% (inactive) | 18.3% | – | –
Cc1ccc(F)c(NC=C2C(=O)OC(C)(C)OC2=O)c1 | 9.5% (inactive) | -13.4% | – | –
CCOC(=O)C1CCN(C(=O)c2ccc(Oc3cc(Cl)cc(Cl)c3)o2)CC1 | 4.49% (inactive) | 4.65% | – | –
CCCc1cc(=O)oc2cc(OCC(=O)NCCc3ccc(S(N)(=O)=O)cc3)ccc12 | – | -10.3% | – | inactive

From PubChem BioAssay AID2685 (National Center for Advancing Translational Sciences (NCATS), 2010)
